Source: PubChem BioAssay (NCATS)
Inconclusive results are not listed. A number with no mark means an inactive call. Calls of active or inactive are those of the source. Calls follow the shape of the dose curve; as a rule, active = well fitted inhibition curve with a large enough effect; inconclusive = small, poorly fitted or top-dose-only effect; inactive = flat fitted curve, though single readings scatter.

assay: qHTS to identify inhibitors of the type 1 interferon - major histocompatibility complex class I in skeletal muscle: primary screen against the NCATS Pharmaceutical Collection (AID 1347407); conditions: human skeletal muscle cells, IFN-b-induced MHC-I HiBiT luminescence, 24 h; series mostly up to 45.9 µM; activity change, negative = inhibition: at the top concentration
Text: Assay Submitter (PI): Travis B. Kinder Ph.D. & James Inglese Ph.D.
Assay Development and Screening Technology Laboratory (ADST)
National Center for Advancing Translational Sciences (NCATS), Rockville, MD
National Institute of Health (NIH), Bethesda, Maryland
Idiopathic inflammatory myopathies, collectively referred to as myositis, are a group of rare autoimmune diseases characterized by skeletal muscle inflammation, weakness, and usually accompanied by systemic pathologies of the skin, lungs, or vasculature. Current immunosuppressive therapies and glucocorticoids are often not curative and are accompanied by harsh side effects, especially in children with juvenile myositis. We initiated a drug repurposing and development program to identify more targeted, less toxic therapeutics to treat myositis. Although its cause is not known, muscle from a subset of patients have an abundance of the inflammatory type 1 interferon (IFN) and a down-stream product major histocompatibility complex class I (MHC class I), which are both thought to contribute to damage and weakness. We conducted quantitative high throughput screening on 6,576 compounds (4,679 unique) through a series of cell-based assays to identify those that inhibit the IFN-stimulated expression of MHC class I in muscle precursor cells (myoblasts). The compound identification and evaluation strategy utilized a primary screen with reporter-tagged MHC class I in genome-engineered myoblasts, ATP content counter screen for viability, HLA-ABC immunofluorescence secondary screen, and HLA-B RT-qPCR tertiary screen.
The primary screen utilized CRISPR/Cas9 genome-engineering of immortalized human myoblasts, C25cl48, where a pro-luminescent reporter HiBit was fused to the C-terminus of endogenous MHC class I allele HLA-B*08:01 (HLA-B HiBit myoblasts). HiBit is an 11 amino acid fragment of NanoLuc luminescent reporter (Promega Corporation), and when complexed to the larger LgBit fragment, the reconstituted enzyme produces light in the presence of furimazine substrate (Schwinn et al., 2018). Briefly, HLA-B HiBit myoblasts were plated into 1536-well plates, treated with 4.0 ng/ml human IFN-beta and 2,816 compounds from the NCATS Pharmaceutical Collection (NPC) that contains all drugs approved in the US, EU, and Japan (Huang et al., 2011) in an 8-point, 1:5 titration with a high final concentration of 46 uM. After 24 hrs of treatment, cells were assayed by Nano-Glo HiBiT Lytic Detection System (Promega) and luminescence measured by a ViewLux 1430 Ultra HTS (Perkin Elmer).
Huang R, Southall N, Wang Y, Yasgar A, Shinn P, Jadhav A, Nguyen D-T, Austin CP. 2011. The NCGC pharmaceutical collection: a comprehensive resource of clinically approved drugs enabling repurposing and chemical genomics. Sci Transl Med 3:80ps16. doi:10.1126/scitranslmed.3001862
Schwinn MK, Machleidt T, Zimmerman K, Eggers CT, Dixon AS, Hurst R, Hall MP, Encell LP, Binkowski BF, Wood K V. 2018. CRISPR-Mediated Tagging of Endogenous Proteins with a Luminescent Peptide. ACS Chem Biol 13:467-474. doi:10.1021/acschembio.7b00549
PROTOCOL TABLE (as described by Inglese et al., 2007)
SEQUENCE No. (e.g., 1, 2, 3, etc.); […] (e.g., Cells, Incubation, Reagent, etc.); VALUE; DESCRIPTION
1a; Cells; 5 uL; Use a Multidrop Combi (Thermo Scientific) to seed 350 cells/well into nine Greiner 1536 well white/solid bottom, high base, TC plates in 5 ul/well of iHSKM growth medium (GM) without dexamethasone into columns 1+2. Add metal lids with gas-exchange holes
1b; Cells; 5 uL; Use a Multidrop Combi (Thermo Scientific) to seed 350 cells/well into nine Greiner 1536 well white/solid bottom, high base, TC plates in 5 ul/well of iHSKM GM without dexamethasone + 4 ng/ml IFN-b into columns 3 - 48. Add metal lids with gas-exchange holes
2; Incubate; 1 hr; Incubate at 37 C, 5% CO2, 95% RH
[…]
% is scaled to controls: 0 for no effect and ±100 for the full control effect; potency is read from the fitted curve at half-maximal effect.

SMILES | activity change, negative = inhibition | Potency
NCCC(O)(P(=O)(O)O)P(=O)(O)O | -4.94% | –
CN=C(NC#N)NCCSCc1csc(N=C(N)N)n1 | -19.5% | –
CN(C)CCCOc1nn(Cc2ccccc2)c2ccccc12 | -7.25% | –
Clc1ccc2c(c1)CCc1cccnc1C2=C1CCNCC1 | -25.4% | –
CC1(C)O[C@@H]2[C@@H](CO[C@@]3(COS(N)(=O)=O)OC(C)(C)O[C@@H]23)O1 | 3.39% | –
Cc1nc2n(c(=O)c1CCN1CCC(c3noc4cc(F)ccc34)CC1)CCC[C@H]2O | -4.11% [at 19 µM] | –
CO/N=C1\CN(c2nc3c(cc2F)c(=O)c(C(=O)O)cn3C2CC2)CC1CN (stereo not given) | 7.73% | –
CCCCOc1ccc(OCCCN2CCOCC2)cc1 | -17.3% | –
CCOC(=O)[C@H](CCc1ccccc1)N[C@@H](C)C(=O)N1Cc2ccccc2C[C@H]1C(=O)O | 14.9% | –
O=C1OCCN1/N=C/c1ccc([N+](=O)[O-])o1 | 2.2% | –
CCCCCCc1ccc(O)cc1O | -3.16% | –
CCOC(=O)c1cccc(N)c1 | 0.618% | –
C[C@@H](CN(C)C)CN1c2ccccc2Sc2ccccc21 | -22.2% | –
COc1cc2c(cc1OC)C(=O)C(CC1CCN(Cc3ccccc3)CC1)C2 (stereo not given) | -2.16% | –
CCCSS/C(CCO)=C(\C)N(C=O)Cc1cnc(C)nc1N | -22.5% | –
Cc1c(C(C)C)c(=O)n(-c2ccccc2)n1C | -1.58% | –
NC[C@H]1O[C@H](O[C@H]2[C@H](O[C@@H]3O[C@H](CO)[C@@H](O)[C@H]3O)C(O)[C@H](N)C[C@@H]2N)[C@H](N)[C@@H](O)[C@@H]1O (stereo not given in full) | -10.7% [at 9.18 µM] | –
CCCCN1CCCC1C(=O)Nc1c(C)cc(C)cc1C (stereo not given) | 4.33% | –
c1ccc(-c2ccc(C(c3ccccc3)n3ccnc3)cc2)cc1 (stereo not given) | -22.6% | –
CCCCOc1ccc(C(=O)CCN2CCCCC2)cc1 | -17.3% | –

SMILES | activity change, negative = inhibition | Potency
CN(C)C(=S)SC(=S)N(C)C | 0.873% | –
COc1cc(N)c(Cl)cc1C(=O)NC1CCN(CCCOc2ccc(F)cc2)CC1OC (stereo not given) | -19.1% | –
CC(C)(Oc1ccc(Cl)cc1)C(=O)O | -7.33% | –
O=C(OCCOCCO)c1ccccc1Nc1cccc(C(F)(F)F)c1 | -4.07% | –
CCCCC(CC)CN=C(N)NC(N)=NCCCCCCN=C(N)NC(N)=NCC(CC)CCCC (stereo not given) | – | 14.9 µM (active)
Oc1cc(O)c2c(c1)O[C@H](c1ccc(O)c(O)c1)[C@H](O)C2 | -9.11% | –
CCN(CC)C(=O)/C(C#N)=C/c1cc(O)c(O)c([N+](=O)[O-])c1 | -14.4% | –
Cc1ncc(CSSCc2cnc(C)c(O)c2CO)c(CO)c1O | 3.32% | –
COc1c2occc2c(OC)c2c(=O)cc(C)oc12 | 13.6% | –
C=C1C[C@H]2[C@@H]3C=C(C)C4=CC(=O)CC[C@]4(C)[C@H]3CC[C@]2(C)[C@@]1(OC(C)=O)C(C)=O | -33.8% | –
Cc1cc(N)c2cc(NC(=O)Nc3ccc4nc(C)cc(N)c4c3)ccc2n1 | -28.5% | –
CCOC(=O)COc1ccc2c(C)c(CCN(CC)CC)c(=O)oc2c1Cl | – | 21 µM (active)
COc1ccc(C2C(=O)c3ccccc3C2=O)cc1 | 4.41% | –
NC(=O)C(=O)N/N=C/c1ccc([N+](=O)[O-])o1 | 3.32% | –
Oc1ccc(O)cc1 | 15.1% | –
COc1cccc(OC)c1C(=O)N[C@@H]1C(=O)N2[C@@H]1SC(C)(C)[C@@H]2C(=O)O | 1.84% | –
CC[C@@H](CO)NCCN[C@@H](CC)CO | -0.0369% | –
CN(C/C=C/c1ccccc1)Cc1cccc2ccccc12 | -15.8% | –
CCN(CC)CCOC(=O)C(c1ccccc1)C1CCCCC1 (stereo not given) | -15% | –
O=C(COc1ccc(Cl)cc1)N1CCN(Cc2ccc3c(c2)OCO3)CC1 | 10.6% | –
